Compound activity deposited in PubChem by National Center for Advancing Translational Sciences (NCATS).
Compounds with a hit are over-represented: about 21% of the library has one in this group of screens.
Pf growth 96h = P. falciparum growth inhibition at 96 hours; P. falciparum luciferase reporter growth, 96 h; actives 6.9% (n = 320,000); Potency, µM (highest dose often 28.7 µM), for inactives: at the top dose activity change, negative = inhibition, actives largely listed as inhibitors; AID 504834; note: potency is the fitted concentration of half-maximal effect; % is set by controls: 0 for no effect and ±100 for the full control effect
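Compounds incubated with erythrocytes infected by luciferase-expressing P. falciparum (2% hematocrit, 0.05% parasitemia final) for 96 hours, 37 C in 5% CO2. Growth inhibition scored as decreased luciferase luminescence.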
Pf growth 48h = P. falciparum growth inhibition at 48 hours (one generation); P. falciparum luciferase growth in erythrocytes, 48 h; Potency, µM (highest dose often 28.7 µM), inactives show at the top dose activity change, negative = inhibition, most hits filed as inhibitors; actives 5.9% (n = 310,000); AID 504832; note: potency is the fitted concentration of half-maximal effect; % is set by controls: 0 for no effect and ±100 for the full control effect
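Read-out is firefly luciferase luminescence from an integrated reporter in P. falciparum, so falling signal marks reduced parasite growth. Infected erythrocytes were at 2% hematocrit and 0.1% parasitemia (final) in Albumax-supplemented RPMI 1640.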
HCMV inh = human cytomegalovirus inhibition | HFF cells, HCMV-luciferase reporter, 72 h; stronger effect = lower value | activity change, negative = inhibition, % at 57.5 µM | actives 4.5% (n = 410,000) | AID 1259415; in the data active = activity change below about -60%; inconclusive = no clear call, values can overlap the other calls; inactive = above about -39%; note: % is set by controls: 0 for no effect and ±100 for the full control effect
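Two compound doses tested in HFFs infected with HCMV-luciferase, MOI 1 PFU/cell, 72 h at 37C. Lysate luminescence read with OneGlo; data normalized against buffer-only and 10uM Salinomycin inhibitor controls.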
CHX counter = affects cycloheximide protein synthesis inhibition readout, counter-screen; cell reporter, cycloheximide protein synthesis inhibition counterscreen; max response, %; actives 12% (n = 300,000); AID 2314; in the data active = max response mostly above about 13%, no sharp cut-off; inactive = mostly below about 14%; note: read at 38.3 µM for the half of the compounds with a filed dose; 0% is about no effect
HCV inhibitor = inhibitors of hepatitis C virus infection; Huh7.5.1 HCVcc-Cre infection, luciferase reporter, 44 h; Potency, µM (highest dose often 41.8 µM), inactives show at the top dose activity change, negative = inhibition, actives largely listed as inhibitors; actives 3.4% (n = 340,000); note: potency is the fitted concentration of half-maximal effect; % is set by controls: 0 for no effect and ±100 for the full control effect
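A cell-based infection assay in which seeded cells (1,000 per well) receive test compound after 4 h, are inoculated with HCVcc-Cre at approximately 0.5 moi, and are incubated 44 h before luminescence detection.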
Shiga toxin inh = blocks Shiga toxin action in Vero cells; Vero cells, Shiga toxin protein synthesis inhibition reporter; inhibition, % at 38.7 µM; actives 9.2% (n = 290,000); in the data active = inhibition mostly above about 28%, no sharp cut-off; inactive = mostly below about 43%; note: 0% is about no effect
Active calls of the source: *; i = inactive; ? = inconclusive; · = no result shown; [ ] = remark or other dose. Unless noted, calls come from the whole dose curve; as a rule, active = well fitted inhibition curve with a large enough effect; inconclusive = small, poorly fitted or top-dose-only effect, or another doubt; inactive = no such curve, though single readings can be large or run the other way.

SMILES | Pf growth 96h | Pf growth 48h | HCMV inh | CHX counter | HCV inhibitor | Shiga toxin inh
COc1ccc(S(=O)(=O)N2CCOCC2)cc1NC(=O)Cc1c(Cl)cccc1Cl | 8.3µM* | ? | 2 | -4 | -6% | -6
O=C(NC(=S)Nc1ccc(S(=O)(=O)N2CCCC2)cc1)C1CC1 | 0% | ? | ? | -2 | ? | 1
COc1ccc(C)cc1N(CC(=O)NCCSCc1cccc(Cl)c1)S(C)(=O)=O | 12µM* | 0% | -22 | 4 | ? | ·
O=C(c1ccc([N+](=O)[O-])cc1)N1c2ncnn2C2(CCCCC2)[C@@H]2CCCC[C@@H]21 | · | · | 4 | · | · | ·
CCOC(=O)C1=C(C)OC(N)=C(C#N)C1c1cc(C)sc1C (stereo not given) | 4% | -17% | -7 | -3 | 17% | 9
Cc1ccc(OCC(=O)N/N=C/c2cn(C)c3ccccc23)cc1 | -6% | 8% | ? | 0 | 7% | -10
Cn1c(SCC(=O)N/N=C/c2ccc([N+](=O)[O-])s2)nnc1-c1ccc(Cl)cc1 | 5.2µM* | 10µM* | -33 | 10* | ? | -11
CC[C@H](C)[C@H](NC(=O)[C@H](CCC(=O)O)NC(=O)CNC(=O)[C@@H](NC(=O)[C@H](CCC(=O)O)NC(=O)[C@H](CCC(=O)O)NC(=O)[C@H](CC(C)C)NC(=O)CNC(=O)[C@@H]1CCCN1C(=O)[C@H](CCC(=O)O)NC(=O)[C@@H](N)[C@@H](C)O)C(C)C)C(=O)N[C@@H](CCC(=O)O)C(=O)N[C@@H](CCC(N)=O)C(=O)N[C@@H](CCCCN)C(=O)N[C@@H](CCC(N)=O)C(=O)N[C@@H](CC(C)C)C(=O)N[C@@H](CCC(N)=O)C(=O)O | · | · | · | -4 | · | 19
Fc1ccccc1-c1nc(-c2cnccc2C(F)(F)F)no1 | ? | ? | -17 | 15* | 2% | 34
CC1(C)CC(=O)c2c(noc2-c2ccccc2)C1 | ? | ? | -8 | 31* | 15% | 58*
CN1CCN(C2=C(Cl)C(=O)N(c3cccc(Cl)c3)C2=O)CC1 | ? | -5% | 4 | 9 | ? | 6
Cc1ccc(C(=O)N2CCN(c3ccccc3O)CC2)cc1S(=O)(=O)N1CCCCC1 | -103% | 13µM* | 3 | · | ? | ·
CC(C)C(=O)NC(=S)Nc1sc2c(c1C(N)=O)CCCC2 | 39% | 34% | -21 | 25* | -3% | 36*
O=C(NCc1cn2ccccc2n1)c1ccco1 | -12% | 60% | 35 | 25* | 12% | 37
O=C(N=C1SC2CS(=O)(=O)CC2N1Cc1ccccc1)C1CCCCC1 (stereo not given) | ? | -6% | 17 | -11 | -8% | -4
O=C(NCc1nnc(SCc2ccc(C(F)(F)F)cc2)n1-c1ccccc1)C12CC3CC(CC(C3)C1)C2 | 1.7µM* | ? | -19 | 0 | ? | -6
Cc1ccc(Cc2c(-c3ccco3)nc3c(C)cc(Br)cn23)cc1 | · | · | -102* | · | · | ·
CCOC(=O)C1CCCN(C(=O)C2CCN(Cc3nc(-c4ccc(Cl)cc4)oc3C)CC2)C1 (stereo not given) | · | · | -25 | · | 11µM* | ·
CNC(=S)N/N=C/c1cc(Br)c(OCc2ccncc2)c(OC)c1 | ? | ? | 22 | -1 | -13% | ·
COc1cccc(C2C(C(=O)Nc3ccc(C)cc3C)=C(C)Nc3ncnn32)c1OC (stereo not given) | -11% | 12µM* | 14 | -2 | 6% | -1
O=c1c(-c2ccc(Cl)cc2)c(C(F)(F)F)oc2c(CN3CCCCC3)c(O)ccc12 | · | · | 1 | · | · | ·
NNC(=O)c1[nH]c2ccc([N+](=O)[O-])cc2c1-c1ccccc1 | ? | -21% | -89* | -5 | ? | -5
CCN1C(=O)C(CC(=O)Nc2ccc(OC)cc2)N(CCCN2CCN(c3ccc(OC)cc3)CC2)C1=S (stereo not given) | ? | ? | -7 | 7 | 11µM* | 11
Cc1c(O)ccc2c(O)c(NC(=O)c3ccc4c(c3)CCC(C)(C)O4)c(=O)oc12 | 20% | ? | -20 | 1 | 13% | -6
O=C(CCc1nnc(CCCCc2ccccc2)o1)NCCc1cccnc1 | ? | -12% | 3 | 0 | 20% | 5
SMILES | Pf growth 96h | Pf growth 48h | HCMV inh | CHX counter | HCV inhibitor | Shiga toxin inh
CC(=O)c1ccc(N2CCN(C(=O)[C@H](C)NC(=O)c3ccccc3Cl)CC2)cc1 | ? | -14% | 45 | -1 | 3% | 45
CCC(=O)N/N=C(\C)CC(=O)Nc1ccc(F)cc1 | -6% | 1% | -23 | 2 | 16% | 18
CC(C)NC(=O)Cn1cc(C(=O)C2CC2)c2ccccc21 | ? | 8% | -61* | -3 | 6% | -13
COc1ccccc1Nc1nnc(SCC(=O)N2CCCC2=O)s1 | · | -6% | -34 | 16 | -7% | 33
O=c1ccc(-c2ccc(S(=O)(=O)Nc3ccc(F)cc3)o2)n[nH]1 | -9% | 17% | 10 | 0 | 17% | 11
COCC(C)NC(=O)CCS(=O)(=O)c1nc(-c2ccc(OC)cc2)cc(C(F)(F)F)n1 (stereo not given) | 9.3µM* | -19% | -104* | -2 | ? | -9
Fc1ccccc1-c1nc(-c2ccccc2)no1 | 23% | i | 135 | 40* | 30% | 68*
COc1ccc2nc(-c3ccccc3)cc(C(=O)OCC(=O)NC3CC3)c2c1 | 20% | 6% | 75 | · | -13% | ·
CN(Cc1ccccc1)c1nc2c(c(=O)[nH]c(=O)n2C)n1C | 1% | 0% | -24 | -3 | 5% | -1
COc1ccccc1C(C#N)c1cccc(Cl)n1 (stereo not given) | -10% | -14%[0.00184 µM] | · | -6 | 0% | -1
COc1ccc2nc(NC(=O)c3ccccc3[N+](=O)[O-])sc2c1 | -24% | 13% | 8 | 40* | ? | 71*
CC(=O)c1ccc(N2CCN(C(=O)CCCn3c(=O)[nH]c4ccc(Br)cc4c3=O)CC2)cc1 | ? | 10µM* | ? | 5 | ? | -4
O=C(Cn1nc(-c2ccccc2Cl)ccc1=O)Nc1ccccc1-c1ccccc1 | -25% | -4% | -64* | -1 | ? | -6
CCOc1ccc(CCNC(=O)Cn2nnc(-c3ccccc3)n2)cc1OCC | · | · | 10 | · | · | ·
COC(=O)COc1ccc2c(c1)O/C(=C\c1ccco1)C2=O | 31% | -19% | -39 | 29* | 30% | 38*
O=C(Cl)COCc1ccccc1 | · | · | · | -6 | · | -5
C/C(=N\NC(=O)c1sccc1-n1cccc1)c1cccs1 | 34% | -2% | 19 | 19 | -3% | 54*
O=C(NCc1ccccc1)c1ccccc1C(=O)c1ncc[nH]1 | ? | 8% | -12 | -3 | -4% | 11
COc1ccccc1CNC(=O)CCCc1ccccc1 | -6% | 5% | -1 | 23* | -5% | 65*
O=C(COC(=O)COc1ccccc1)NC1CCS(=O)(=O)C1 (stereo not given) | · | · | 40 | · | -2% | ·
Cc1c(Br)c([N+](=O)[O-])nn1CC(=O)NC1CCCCCC1 | 1.5µM* | -12% | ? | 8 | -4% | -4
CCOC(=O)c1ccc(NC(=O)C(CC)Sc2nc3ncccc3o2)cc1 (stereo not given) | · | · | 26 | · | · | ·
O=C(CCn1c(=O)oc2ccc(Cl)cc21)NCCCN1CCOCC1 | ? | 14% | 14 | -5 | 0% | 4
